Several values for one entry are separate records, joined by “and”; a condition that tells them apart may be missing. Equal values may be shown once. Records with an inconclusive call do not appear. Activity calls are given as the source filed them. Unless noted, calls come from the whole dose curve; as a rule, active = well fitted curve in the direction sought with a large enough effect in the repeat runs; inconclusive = weak or mixed curves; inactive = no such curve, though single readings can be large; an effect the other way counts as inactive or inconclusive.

In experiment [1] the test system is thyroid hormone receptor (rat, GH3 cells). Description: qHTS assay to identify small molecule agonists of the thyroid receptor (TR) signaling pathway (AID 743066; calls by dose curve). A general note: qHTS replaces the single test concentration by a dilution series.
Experiment [2] can be described thus: qHTS assay to identify small molecule antagonists of the estrogen receptor alpha (ER-alpha) signaling pathway - cell viability counter screen (AID 743074; calls by dose curve;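 note: HEK293 cells carrying ER-alpha-UAS-bla reporter stimulated with 17beta-estradiol; nearly all actives have a fitted effect of over 45% in size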).
Experiment [3] has as its target Aromatase (Homo sapiens) (UniProt P11511). The experiment can be described thus: qHTS assay to identify aromatase inhibitors (AID 743083). Note: nearly all actives have a fitted effect of over 55% in size. Note: potency is the fitted concentration of half-maximal effect.
Experiment [4] is described as follows: qHTS assay to identify aromatase inhibitors - cell viability counter screen (AID 743084).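 Note: cells stimulated with testosterone during compound exposure; nearly all actives have a fitted effect of over 55% in size.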 Note: potency is the fitted concentration of half-maximal effect.
Experiment [5] in a line: qHTS assay to identify small molecule antagonists of the estrogen receptor alpha (ER-alpha) signaling pathway using the BG1 cell line - cell viability counter screen (AID 743081).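 Note: compound given together with 17beta-estradiol as the ER stimulus; nearly all actives have a fitted effect of over 45% in size.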 Note: potency is the fitted concentration of half-maximal effect.
Experiment [6] has as its target Estrogen receptor (Homo sapiens) (UniProt P03372). The experiment can be described thus: qHTS assay to identify small molecule agonists of the estrogen receptor alpha (ER-alpha) signaling pathway (AID 743075; calls by dose curve;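 note: HEK293 GripTite cells with ER-alpha and UAS-driven beta-lactamase reporter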).
Experiment [7] shares this target. The experiment can be described thus: qHTS assay to identify small molecule agonists of the estrogen receptor alpha (ER-alpha) signaling pathway using the BG1 cell line (AID 743079). Note: nearly all actives have a fitted effect of over 20% in size. Note: potency is the fitted concentration of half-maximal effect. As to conditions: BG1Luc4E2 cells, ERE-luciferase agonist, 22 h; activation: at 70.3 µM (top of the series).
Experiment [8] in a line: qHTS assay to identify small molecule antagonists of the estrogen receptor alpha (ER-alpha) signaling pathway using the BG1 cell line (AID 743080; calls by dose curve;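 note: BG1 cells stimulated with 17beta-estradiol alongside compound; nearly all actives have a fitted effect of over 25% in size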). A digest of the protocol:
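Quantitative HTS on the Tox21 10K library: BG1 cells with endogenous ER-alpha and ERE-luciferase reporter, 17beta-estradiol stimulation, 21.5 h compound exposure, luminescence endpoint with parallel fluorescence cytotoxicity counter-read.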

In experiment [9] the target is Estrogen receptor (Homo sapiens) (UniProt P03372). Description: qHTS assay to identify small molecule antagonists of the estrogen receptor alpha (ER-alpha) signaling pathway (AID 743069; active = well fitted curve in the direction sought with a large enough effect in the signal ratio in the repeat runs, not every such curve was filed as active; the % refers to the signal ratio). The method, boiled down: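 Estradiol-stimulated ER-alpha-UAS-bla HEK293 cells, 18 hr compound exposure at 37C. LiveBLAzer B/G substrate, 2 hr RT, fluorescence read.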
Chain of Estrogen receptor (Homo sapiens) (P03372 whole entry, looked up): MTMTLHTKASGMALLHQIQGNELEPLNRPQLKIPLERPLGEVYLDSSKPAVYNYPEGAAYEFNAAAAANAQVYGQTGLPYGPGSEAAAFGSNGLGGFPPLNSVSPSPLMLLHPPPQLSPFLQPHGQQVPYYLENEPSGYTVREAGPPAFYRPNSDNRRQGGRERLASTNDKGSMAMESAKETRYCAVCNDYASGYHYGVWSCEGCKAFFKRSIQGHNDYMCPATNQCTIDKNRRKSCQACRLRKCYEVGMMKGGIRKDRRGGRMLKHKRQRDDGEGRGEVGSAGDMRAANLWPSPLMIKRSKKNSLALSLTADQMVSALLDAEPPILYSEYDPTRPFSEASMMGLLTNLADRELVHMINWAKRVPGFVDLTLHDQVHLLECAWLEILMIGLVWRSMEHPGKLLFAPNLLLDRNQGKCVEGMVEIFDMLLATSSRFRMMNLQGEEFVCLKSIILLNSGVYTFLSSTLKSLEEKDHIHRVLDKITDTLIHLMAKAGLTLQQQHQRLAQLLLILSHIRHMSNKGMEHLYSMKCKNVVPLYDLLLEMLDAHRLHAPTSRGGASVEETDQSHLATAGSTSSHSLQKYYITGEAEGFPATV

Chain of Aromatase (Homo sapiens) (P11511 whole entry, looked up): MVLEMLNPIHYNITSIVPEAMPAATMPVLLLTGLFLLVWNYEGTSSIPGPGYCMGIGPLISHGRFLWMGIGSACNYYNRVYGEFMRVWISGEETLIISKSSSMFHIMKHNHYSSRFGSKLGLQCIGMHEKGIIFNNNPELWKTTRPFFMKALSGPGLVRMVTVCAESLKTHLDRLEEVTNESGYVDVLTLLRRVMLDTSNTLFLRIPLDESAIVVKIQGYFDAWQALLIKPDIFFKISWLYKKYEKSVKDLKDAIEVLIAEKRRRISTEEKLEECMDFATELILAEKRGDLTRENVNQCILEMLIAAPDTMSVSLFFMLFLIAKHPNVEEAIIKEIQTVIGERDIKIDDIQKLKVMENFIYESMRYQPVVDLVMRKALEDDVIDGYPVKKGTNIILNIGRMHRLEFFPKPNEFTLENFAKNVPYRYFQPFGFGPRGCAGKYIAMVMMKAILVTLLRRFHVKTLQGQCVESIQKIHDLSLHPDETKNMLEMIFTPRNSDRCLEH

As to `CCCCCCCCCCCC(=O)[O][Sn]([CH2]CCC)([CH2]CCC)[O]C(=O)CCCCCCCCCCC`, the outcome in experiment [1] was inactive. The Potency result in experiment [2], in experiment [3] and in [4] was “inactive” in each case.
Consider `CC(C)C(OC(=O)c1ccccc1)C(C)(C)COC(=O)c1ccccc1` (stereo not given), for which the call in experiment [1] was inactive. In addition, the Potency result in experiment [5] and in [4] was “inactive” each time.
`Cc1cc(OI)c(C(C)C)cc1-c1cc(C(C)C)c(OI)cc1C`: the molecule was classed as inactive in experiment [1]. Besides, the Potency result in [2], in experiment [5], in [3] and in experiment [4] was “inactive” each time.
For `CC(C)(C)CC(C)(C)c1ccc(OCCO)cc1`, the Potency entry in experiment [2] and in experiment [6] was “inactive” each time. Besides, the Potency in [5] was 24.2 µM (active); in experiment [3], 26.6 µM (active) and 43 µM (active); in [4], 33.5 µM (active) and 30.5 µM (active).
For the molecule `C=CC(C)=CCC=C(C)C`, in experiment [1], the molecule was called inactive. Further, the Potency entry in experiment [2], in experiment [5], in experiment [3] and in experiment [4] was “inactive” in each case.
As to `CO/N=C1\CN(c2nc3c(cc2F)c(=O)c(C(=O)O)cn3C2CC2)CC1CN` (stereo not given), the Potency result in [2], in [6], in [7], in [8], in experiment [5] and in [3] was “inactive” throughout. Also, the Potency entry in experiment [4] was “inactive”.
`O=C(Nc1ccc([N+](=O)[O-])cc1)Nc1ccc([N+](=O)[O-])cc1`: the molecule was classed as inactive in experiment [1]. Moreover, the Potency entry in [5], in experiment [3] and in experiment [4] was “inactive” each time.
On to `O=C(/C=C/c1ccccc1)OCCCc1ccccc1`, for which the Potency result in experiment [9], in experiment [6], in experiment [5], in experiment [3] and in experiment [4] was “inactive” throughout. In addition, in experiment [7], the Potency is 27.3 µM (active).
For the molecule `CC(=O)[C@H]1CC[C@H]2[C@@H]3C=CC4=CC(=O)CC[C@@]4(C)[C@@H]3CC[C@]12C`, the result in experiment [1] was inactive. For the same molecule, the Potency entry in experiment [2], in [6], in experiment [7], in experiment [5], in experiment [3] and in experiment [4] was “inactive” each time.
As for `CC(=O)Oc1ccc(C(=C2CCCCC2)c2ccc(OC(C)=O)cc2)cc1`, the Potency entry in [9], in experiment [2], in experiment [6], in [7], in experiment [8] and in [5] was “inactive” each time. Moreover, the Potency entry in experiment [3] and in experiment [4] was “inactive” each time.
In the case of `CC1(C)C2=CCCC(C)(C)[C@]23CC[C@H]1C3`, the result in experiment [1] was inactive. In addition, the Potency entry in experiment [2], in experiment [5] and in [4] was “inactive” each time.
Take `C[C@@H]1C[C@H]2[C@@H]3CCC4=CC(=O)C=C[C@]4(C)[C@@]3(F)[C@@H](O)C[C@]2(C)[C@@]1(O)C(=O)CO`: the molecule was called inactive in [1]. Besides, the Potency entry in experiment [2], in experiment [5], in experiment [3] and in experiment [4] was “inactive” each time.
For `Nc1ccc(C(=O)OCCCOC(=O)c2ccc(N)cc2)cc1`, the outcome in experiment [1] was inactive. Further, the Potency result in [2], in experiment [6], in experiment [8], in experiment [5] and in [4] was “inactive” each time. In addition, the Potency in experiment [3] is 30.6 µM (active).
For `CC(=O)OCC(=O)[C@@]12OC(C)(C)O[C@@H]1C[C@H]1[C@@H]3C[C@H](F)C4=CC(=O)C=C[C@]4(C)[C@@]3(F)[C@@H](O)C[C@@]12C`, the Potency result in [2], in experiment [5], in [3] and in experiment [4] was “inactive” throughout.
As for `C(=C\c1ccccc1)/CN1CCN(C(c2ccccc2)c2ccccc2)CC1`, the Potency result in [2], in [5], in experiment [3] and in [4] was “inactive” in each case.
Consider `CCCCC/C(=C\c1ccccc1)CO`, for which, in experiment [1], the outcome was inactive. Besides, the Potency result in experiment [2] and in experiment [5] was “inactive” each time. Moreover, the Potency in [3] was 30.3 µM (active).
With `CC(C)(O)c1ccccc1CC[C@@H](SCC1(CC(=O)O)CC1)c1cccc(/C=C/c2ccc3ccc(Cl)cc3n2)c1`, the Potency result in [6], in experiment [5], in experiment [3] and in [4] was “inactive” throughout.
With `Cc1cc(S(=O)(=O)O)ccc1N=Nc1c(O)ccc2ccccc12`, the molecule was called inactive in experiment [1]. The Potency result in experiment [2] and in [3] was “inactive” in each case. Besides, the Potency in [5] is 30.6 µM (active); in [4], 27.3 µM (active).
As for `CCCC1C(CC)=CC(CC)=CN1c1ccccc1` (stereo not given), in [1], the molecule was called inactive. For the same molecule, the Potency result in [2], in [3] and in experiment [4] was “inactive” in each case.
Take `O=C(c1ccc(O)cc1)c1ccc(Cl)cc1`: the outcome in experiment [1] was inactive. For the same molecule, the Potency entry in [2], in [5], in experiment [3] and in experiment [4] was “inactive” in each case.
As for `C[C@]12CCC(=O)C=C1C=C[C@@H]1[C@@H]2CC[C@@]2(C)[C@H]1CC[C@@]21CCC(=O)O1`, in [1], the molecule was classed as inactive. Further, the Potency entry in [2], in experiment [6], in experiment [5] and in experiment [4] was “inactive” throughout.
As to `CCCOc1ccc(S(=O)(=O)N2CCN(CC)CC2)cc1-c1nc2c(CC)n(Cc3ccccn3)nc2c(=O)[nH]1`, the outcome in [1] was inactive. The Potency result in experiment [2], in experiment [6], in [7], in experiment [5], in experiment [3] and in experiment [4] was “inactive” in each case.
`O=C(CS)OCCOC(=O)CS`: the molecule was called inactive in [1]. Further, the Potency result in experiment [2], in experiment [5], in [3] and in [4] was “inactive” each time.
Regarding `Cc1cc(O)c2c(O)c3c(O)cccc3cc2c1`, the result in [1] was inactive. The Potency entry in experiment [2], in experiment [5], in experiment [3] and in [4] was “inactive” throughout.
Regarding `CC(=O)CC(c1ccc([N+](=O)[O-])cc1)c1c(O)c2ccccc2oc1=O` (stereo not given), the Potency result in experiment [9], in experiment [2], in experiment [6], in [7], in experiment [8] and in experiment [5] was “inactive” each time. The Potency entry in experiment [3] and in experiment [4] was “inactive” throughout.
Consider `COc1ccccc1N=Nc1c(S(=O)(=O)O)cc2cc(S(=O)(=O)O)cc(NC(C)=O)c2c1O`, for which the molecule was called inactive in [1]. Further, the Potency entry in experiment [2] was “inactive”. Besides, the figures for the Potency in experiment [5] and in experiment [4] were 28.8 µM (active) and 20.4 µM (active), respectively.
Turning to `N#C/C(=C1\SCC(c2ccccc2Cl)S1)n1ccnc1` (stereo not given), the Potency result in experiment [2], in [5] and in [4] was “inactive” throughout. In addition, the Potency in experiment [3] is 3.35 µM (active).
For the molecule `Cc1oncc1C(=O)Nc1ccc(C(F)(F)F)cc1`, the Potency entry in experiment [9], in experiment [2], in [6], in experiment [7], in experiment [5] and in experiment [3] was “inactive” in each case. In [4], the Potency result was “inactive”.
